# ALR H2O2 inh: blocks human ALR sulfhydryl oxidase activity | P55789 | 290,000 tested, 3.8% active | inhibition, % (concentration not given with the values) | purified ALR, DTT oxidation, H2O2 HRP-luminol luminescence | AID 485317;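 active = mean replicate inhibition above about 79%, with every replicate also reaching it, limit read from the data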
# Target sequence (P55789 whole entry, looked up): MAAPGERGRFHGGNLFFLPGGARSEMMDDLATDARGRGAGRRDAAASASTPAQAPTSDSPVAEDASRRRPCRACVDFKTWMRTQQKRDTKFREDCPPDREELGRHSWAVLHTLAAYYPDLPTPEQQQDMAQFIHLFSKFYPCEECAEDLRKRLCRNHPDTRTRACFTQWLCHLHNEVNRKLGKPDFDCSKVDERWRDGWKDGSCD
# PfGluPho inh: PfG6PD (Plasmodium falciparum) enzyme inhibition. inhibition, % at 20 µM. 350,000 tested, 0.78% active. PfGluPho enzyme, NADPH resazurin-diaphorase fluorescence;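 active = inhibition reaching at least a set limit at 20 µM in the primary screen, cut at about 59% in these data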;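 note: 0% = DMSO wells with substrate and 100% = DMSO wells lacking glucose-6-phosphate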
# Cardio protect: protects H9c2 cardiomyocytes from peroxide injury. 360,000 tested, 0.63% active. protection from H2O2 cell death, % at 20 µM. H2O2 injury protection, ATPLite, 2 h. AID 588492;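 active = compounds giving at least 50% protection of heart cells from peroxide-induced death in the single-dose screen, raw or plate-pattern-corrected value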;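 note: 0% = DMSO wells with peroxide and 100% = DMSO wells without peroxide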
# PHOSPHO1 inh: blocks human PHOSPHO1 phosphatase activity; AID 1565; 290,000 tested, 1.1% active; Q8TCT1; recombinant PHOSPHO1, absorbance phosphatase assay; inhibition, % at 13.3 µM; in the data active = inhibition above about 60%
# PfM18AAP inh: blocks P. falciparum M18 aspartyl aminopeptidase; recombinant PfM18AAP, H-Glu-NHMec fluorogenic cleavage; inhibition, % at 7.35 µM; 290,000 tested, 1.2% active; AID 1822;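 active = inhibition above the campaign mean inhibition over all tested compounds plus 3 SD, cut at about 28% in these data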;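 note: 0% = plate median of test compound wells and 100% = 2 mM ZnCl2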
# Active calls of the source: *; ? = inconclusive; · = no result given. Only some compounds are listed: those with a hit (about 5.6% of all), similar ones and a draw of the others.
SMILES,ALR H2O2 inh,PfGluPho inh,Cardio protect,PHOSPHO1 inh,PfM18AAP inh
Cc1c(NC(=S)N/C(=N/S(=O)(=O)c2ccc(Cl)cc2)c2ccccc2)c(=O)n(-c2ccccc2)n1C,-0.2,-2.7,1.0,82.7*,1.8
O=C(O)c1ccc(CSc2nc3ccccc3o2)cc1,97.0*,-29.4,-15.4,20.2,-8.8
O=c1cc(-c2ccc(O)c(O)c2)oc2cc(O)cc(O)c12,?,5.7,61.9*,39.7,·
c1ccc(OCc2nn3c(Cn4nnc5ccccc54)nnc3s2)cc1,8.9,58.3,-5.1,82.6*,5.3
Cc1cccc(C(=O)NCCCNC(=O)c2cccnc2)c1,-7.3,4.9,-3.6,0.0,-2.7
CSc1nc(NCCCN(C)C)c2c3c(sc2n1)CN(C)CC3,-18.7,·,·,9.4,29.2*
CN(Cc1ccc(Cl)c(Cl)c1)C(=O)c1ccccc1SCC(=O)N1CCCC1,·,3.2,-1.8,·,·
O=C(CCS(=O)(=O)Cc1ccccc1)N1CCN(c2ccccc2)CC1,98.8*,-0.8,6.3,4.6,10.2
COc1ccc(C(=O)N2CCCC(Nc3ccc(C(C)C)cc3)C2)c(OC)n1 (stereo unspecified),31.5,10.2,0.5,9.0,-3.7
O=C(NCCSc1c[nH]c2ccccc12)C1CC1,98.5*,5.3,-4.5,-2.0,-2.5
COc1ccc(CCNC(=O)CSc2nnc(-c3ccccc3)c3ccccc23)cc1OC,96.0*,-14.2,10.6,-0.6,-1.8
Cc1ccc(CSCC(=O)NCc2ccc(F)cc2)cc1,1.4,0.8,3.4,6.7,-13.7
COC(=O)N/N=C/c1sc(N2CCCCC2)nc1-c1cccs1,98.4*,4.2,-2.3,-20.6,3.5
CC(=O)NC(c1cccc(F)c1)c1nc(-c2cnn(C)c2)cs1 (stereo unspecified),·,·,0.0,·,·
O=C1c2ccccc2NC(c2ccccc2)N1/N=C/c1ccccc1 (stereo unspecified),3.9,2.2,-31.1,19.4,-6.8
COc1ccc(OCc2nn3c(Cn4cnc5ccccc54)nnc3s2)cc1,-7.0,46.1,-17.3,81.0*,0.1
CC(C)(C)NC(=O)C1(C)CCC(=O)N1CCCn1ccnc1 (stereo unspecified),·,·,4.8,·,·
COc1ccc(C2c3[nH]c4ccccc4c3C[C@H]3C(=O)N(c4ccccc4C(=O)N4CCC[C@@H]4C(=O)O)C(=O)N23)cc1 (stereo partly specified),·,7.8,-0.7,·,·
Cc1ccccc1[C@]1(C)ON(c2ccccc2C(F)(F)F)C1=O,3.4,·,·,·,·
COc1ccc(-n2c(=O)c3c4c(sc3n3c(C)nnc23)COC(C(C)C)C4)cc1 (stereo unspecified),·,·,·,·,3.4
Cc1cc(C)c2c(c1)-c1c(ssc1=S)C(C)(C)N2C(=O)CSc1nncn1C,-3.5,12.2,-0.9,62.4*,5.1
O=C(NNC(=S)NCc1ccccc1)c1cccc([N+](=O)[O-])c1,14.4,-15.8,-3.8,-57.2,-1.4
O=C(CCS(=O)(=O)c1ccc(Br)cc1)N1CCN(c2ccccc2)CC1,98.9*,9.7,0.6,-18.5,-7.9
N#Cc1c(N)n(C2OC(CO)C(O)C2O)c2ncnc(N)c12 (stereo unspecified),·,14.7,-0.1,·,·
CN(C)c1nc(Oc2ccc(/C=N/O)cc2)nc(N(C)C)n1,98.8*,-14.8,-24.4,-5.5,0.1
SMILES,ALR H2O2 inh,PfGluPho inh,Cardio protect,PHOSPHO1 inh,PfM18AAP inh
Cc1sc2nc(CSCC(=O)Nc3ccc(C(=O)N(C)C)cc3)[nH]c(=O)c2c1C,98.8*,11.5,32.7,·,·
Cc1ccc(N2CCN(C(=S)c3ccc(N(C)C)cc3)CC2)cc1,17.6,47.3,-15.3,65.8*,9.2
CC(C)Sc1nc(SCC(=O)O)c2c3c(sc2n1)COC(C)(C)C3,·,-0.7,-0.7,83.6*,-5.4
O=C(NC(=S)Nc1cccc2cc(O)ccc12)c1ccccc1Br,44.7,9.2,-9.5,32.2,2.0
COCCN(C(=O)COC(=O)c1sccc1C)c1c(N)n(Cc2ccccc2)c(=O)[nH]c1=O,-8.1,-15.6,-2.2,40.3,-2.3
Cc1noc(C)c1CSc1nc2ccccc2n1CCc1ccccc1,95.1*,40.1,-4.3,15.4,1.7
COc1ccc(N2CCN(C(=O)CCNS(=O)(=O)c3ccc(C)cc3)CC2)cc1,99.0*,-10.5,-3.6,·,-0.9

# Source: PubChem BioAssay (several laboratories)
